Consider five compounds from paper PMC11062922 (Nature Chemical Biology, 2023).

Like-named read-outs stand apart in the source and are kept apart here.

One assay has as its system ADCK3. The arrangement: species or system human, MV4-11 + K-562 + COLO205 + SK-N-BE2 + OVCAR-8. The note with it: read-out: apparent Kd, n = 1.
The test system of the next assay is AKT1. The arrangement: species or system human, MV4-11 + K-562 + COLO205 + SK-N-BE2 + OVCAR-8. The settings on record: read-out: apparent Kd; compound concentrations: 100 nM and 1000 nM (sheet 'Samples'), CATDS: 0.104224113270125; n = 1.
Another assay has as its system AKT2. The arrangement: species or system human, MV4-11 + K-562 + COLO205 + SK-N-BE2 + OVCAR-8. The note with it: read-out: apparent Kd; compound concentrations: 100 nM and 1000 nM (sheet 'Samples'), CATDS: 0.10421017655023999; n = 1.
A further assay deals with CSNK1A1. The arrangement: species or system human, MV4-11 + K-562 + COLO205 + SK-N-BE2 + OVCAR-8. The note with it: read-out: apparent Kd, compound concentrations: 100 nM and 1000 nM (sheet 'Samples'), n = 1.
The next assay relates to MAP2K1. Also on record: species or system human, MV4-11 + K-562 + COLO205 + SK-N-BE2 + OVCAR-8. The settings on record: read-out: apparent Kd; compound concentrations: 100 nM and 1000 nM (sheet 'Samples'), CATDS: 0.110237039965707; n = 1.
Another assay relates to NQO1. The arrangement: species or system human, MV4-11 + K-562 + COLO205 + SK-N-BE2 + OVCAR-8. The note with it: read-out: apparent Kd; compound concentrations: 100 nM and 1000 nM (sheet 'Samples'), CATDS: 0.123163223225838; n = 1.
For a further assay, the system named is RIOK2. The arrangement: species or system human, MV4-11 + K-562 + COLO205 + SK-N-BE2 + OVCAR-8. The note with it: read-out: apparent Kd; compound concentrations: 100 nM and 1000 nM (sheet 'Samples'), CATDS: 0.117096482211817; n = 1.
The test system of another assay is ZAK. Also on record: species or system human, MV4-11 + K-562 + COLO205 + SK-N-BE2 + OVCAR-8. The note with it: read-out: apparent Kd; compound concentrations: 100 nM and 1000 nM (sheet 'Samples'), CATDS: 0.14081253885296899; n = 1.
Another assay relates to IRAK3. Also on record: species or system human, MV4-11 + K-562 + COLO205 + SK-N-BE2 + OVCAR-8. The settings on record: read-out: apparent Kd; compound concentrations: 100 nM and 1000 nM (sheet 'Samples'), CATDS: 0.24255292072304399; n = 1.
Another assay has as its system LIMK1. The arrangement: species or system human, MV4-11 + K-562 + COLO205 + SK-N-BE2 + OVCAR-8. The note with it: read-out: apparent Kd; compound concentrations: 100 nM and 1000 nM (sheet 'Samples'), CATDS: 0.14732071058877899; n = 1.
Another assay deals with NEK1. Also on record: species or system human, MV4-11 + K-562 + COLO205 + SK-N-BE2 + OVCAR-8. The settings on record: read-out: apparent Kd; compound concentrations: 100 nM and 1000 nM (sheet 'Samples'), CATDS: 0.13907038524561799; n = 1.
A further assay concerns NUAK2. The arrangement: species or system human, MV4-11 + K-562 + COLO205 + SK-N-BE2 + OVCAR-8. The settings on record: read-out: apparent Kd; compound concentrations: 100 nM and 1000 nM (sheet 'Samples'), CATDS: 0.15992761786182699; n = 1.
The target of the next assay is Q6ZSR9 (human, UniProt Q6ZSR9). The arrangement: species or system MV4-11 + K-562 + COLO205 + SK-N-BE2 + OVCAR-8. The settings on record: read-out: apparent Kd; compound concentrations: 100 nM and 1000 nM (sheet 'Samples'), CATDS: 0.17489786753405201; n = 1.
A further assay deals with BMPR2. The arrangement: species or system human, MV4-11 + K-562 + COLO205 + SK-N-BE2 + OVCAR-8. The note with it: read-out: apparent Kd; compound concentrations: 100 nM and 1000 nM (sheet 'Samples'), CATDS: 0.122163431962668; n = 1.
The test system of a further assay is CSNK1D. Also on record: species or system human, MV4-11 + K-562 + COLO205 + SK-N-BE2 + OVCAR-8. The settings on record: read-out: apparent Kd; compound concentrations: 100 nM and 1000 nM (sheet 'Samples'), CATDS: 0.25978966817559301; n = 1.
For another assay, the system named is CSNK1E. Also on record: species or system human, MV4-11 + K-562 + COLO205 + SK-N-BE2 + OVCAR-8. The settings on record: read-out: apparent Kd; compound concentrations: 100 nM and 1000 nM (sheet 'Samples'), CATDS: 0.174355768455381; n = 1.
Another assay has as its system PKN2. Also on record: species or system human, MV4-11 + K-562 + COLO205 + SK-N-BE2 + OVCAR-8. The settings on record: read-out: apparent Kd; compound concentrations: 100 nM and 1000 nM (sheet 'Samples'), CATDS: 0.12366746425094501; n = 1.
For a further assay, the system named is ARAF. The arrangement: species or system human, MV4-11 + K-562 + COLO205 + SK-N-BE2 + OVCAR-8. The note with it: read-out: apparent Kd; compound concentrations: 100 nM and 1000 nM (sheet 'Samples'), CATDS: 0.31382782577056201; n = 1.
For the next assay, the system named is PIK3CB. Also on record: species or system human, MV4-11 + K-562 + COLO205 + SK-N-BE2 + OVCAR-8. The note with it: read-out: apparent Kd; compound concentrations: 100 nM and 1000 nM (sheet 'Samples'), CATDS: 0.29308113927572399; n = 1.

Q6ZSR9, sequence (Q6ZSR9 whole entry, looked up): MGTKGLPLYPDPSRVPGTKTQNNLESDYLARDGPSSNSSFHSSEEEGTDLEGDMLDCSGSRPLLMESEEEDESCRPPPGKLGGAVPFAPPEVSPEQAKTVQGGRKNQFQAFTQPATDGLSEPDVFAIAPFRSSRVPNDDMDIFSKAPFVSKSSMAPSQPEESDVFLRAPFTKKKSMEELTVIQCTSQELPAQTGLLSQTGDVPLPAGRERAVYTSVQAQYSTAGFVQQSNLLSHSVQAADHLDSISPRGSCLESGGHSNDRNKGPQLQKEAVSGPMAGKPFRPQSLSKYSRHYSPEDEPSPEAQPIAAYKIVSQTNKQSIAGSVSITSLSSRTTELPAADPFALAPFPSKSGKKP

As for `COc1cccc(-n2cnc3c(N)ncnc32)c1` [SKF-97416], the potency estimated from few doses was 155 nM with ADCK3 (compound concentrations: 100 nM and 1000 nM (sheet 'Samples'), CATDS: 0.45631454504768898); 2120 nM in the assay with AKT1; 2120 nM in the assay on AKT2; 2240 nM in the assay on CSNK1A1 (CATDS: 0.102191451764392); 1830 nM in the assay with MAP2K1; 1400 nM in the assay with NQO1. Further, the potency estimated from few doses with RIOK2 is 1580 nM; in the assay with ZAK, 1050 nM.
For `COc1cc(Nc2nccc(N3CCC(NC(=O)Nc4cccc(C(C)=O)c4)C3)n2)cc(OC)c1OC` (stereo not drawn) [GSK1379753A], the potency estimated from few doses in the assay with ADCK3 (compound concentrations: 100 nM and 1000 nM (sheet 'Samples'), CATDS: 0.16868464966378999) is 1380 nM; in the assay on IRAK3, 726 nM; with LIMK1 it was 1850 nM; in the assay with NEK1, 2140 nM; with NUAK2, 1540 nM; with Q6ZSR9, 1280 nM.
For `Nc1nc(-c2ccc3c(N)n[nH]c3c2)cc(N2CCC[C@@H](C(=O)Nc3ccccc3)C2)n1.Nc1nc(-c2ccc3c(N)n[nH]c3c2)cc(N2CCC[C@@H](C(=O)Nc3ccccc3)C2)n1.O=C(O)C(F)(F)F.O=C(O)C(F)(F)F` [GSK2288359A], the potency estimated from few doses in the assay on ADCK3 (compound concentrations:100 nM and 1000 nM (sheet 'Samples')) was 1100 nM.
For `Cc1cc(C)c2c(n1)sc1c(N)ncnc12` [RO4241967-000], the potency estimated from few doses in the assay on ADCK3 (compound concentrations: 100 nM and 1000 nM (sheet 'Samples'), CATDS: 0.164080926877189) is 987 nM; with BMPR2, 2210 nM; in the assay with CSNK1A1 (CATDS: 0.24698540566434601), 453 nM; with CSNK1D, 417 nM; in the assay with CSNK1E, 864 nM; in the assay with PKN2 it was 2120 nM.
For `N#Cc1c(C(=O)c2ccccc2)cnn1-c1ccccc1` [RO1150868-000], the potency estimated from few doses in the assay with ADCK3 (compound concentrations: 100 nM and 1000 nM (sheet 'Samples'), CATDS: 0.41640381160796702) is 510 nM; with ARAF it was 875 nM; with PIK3CB, 1020 nM.
